Screens deposited in PubChem BioAssay by several laboratories.
PP1 counter: PP1-alpha phosphatase inhibitors, primary screen, counter-screen for PP5 inhibitor project, biochemical, fluorescence, OMFP substrate, single point. Serine/threonine-protein phosphatase PP1-alpha catalytic subunit (Homo sapiens), P62136. purified PP1alpha. inhibition, % at 6.7 µM. 320,000 compounds, 0.9% hits;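 active = inhibition above the mean inhibition of all tested compounds plus 3 SD, computed separately for each screening campaign, cut at about 15% in these data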
Target sequence (P62136 whole entry, looked up): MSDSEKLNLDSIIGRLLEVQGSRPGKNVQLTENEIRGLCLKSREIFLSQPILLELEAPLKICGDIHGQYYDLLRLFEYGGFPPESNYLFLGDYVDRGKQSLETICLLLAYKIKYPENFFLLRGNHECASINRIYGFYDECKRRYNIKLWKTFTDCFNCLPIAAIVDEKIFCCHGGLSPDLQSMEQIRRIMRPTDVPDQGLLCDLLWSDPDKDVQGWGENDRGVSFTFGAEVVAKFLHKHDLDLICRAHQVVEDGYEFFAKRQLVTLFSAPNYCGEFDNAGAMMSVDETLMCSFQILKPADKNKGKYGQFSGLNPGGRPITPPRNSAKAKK
CSC inhib: cancer stem cell viability inhibitors, primary screen, luminescence | inhibition, % at 7.5 µM | cancer stem cell-like cells viability | 300,000 compounds, 1.1% hits; in the data active = inhibition above about 75%; tested in HMLE shEcad cells
PP5 primary: PP5 phosphatase inhibitors, primary screen, biochemical, fluorescence; Serine/threonine-protein phosphatase 5 (Homo sapiens), P53041; purified PP5c, OMFP substrate fluorescence; inhibition, % at 6.7 µM; 320,000 compounds, 0.18% hits; AID 1987, 2009;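 active = inhibition above the campaign's mean inhibition across all tested compounds plus 3 SD, cut at about 9.5% in these data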
Beta cell apopt: inhibitors of cytokine-induced beta cell apoptosis, primary screen, luminescence. INS-1E cytokine-induced death, ATP luminescence, 48 h; percent of positive-control rescue, neutral wells zero. protection from apoptosis, % (concentration not given with the values). 300,000 compounds, 0.8% hits. AID 435005, 2010;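 active = Every replicate reaches about 75%, or at least half do and their mean reaches it too, limit read from the data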;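 note: higher means more ATP so stronger rescue from cytokine killing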
SKKanGAS inh: S. pyogenes SKKanGAS growth inhibitors in kanamycin, primary screen, streptokinase expression inhibitor project, SKKanGAS strain, BacTiter-Glo luminescence; 6 h; inhibition, % at 7.5 µM; 300,000 compounds, 1.3% hits; AID 1662, 2009;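 active = mean replicate score, as percent of positive control median, at least 50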;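 note: strain carries kanamycin resistance gene driven by streptokinase promoter and grows in 40 µg/ml kanamycin; loss of luminescence reflects streptokinase promoter inhibition or plain growth inhibition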
Of the large screens only hits and unclear results are named; the others gave an inactive call. The list is not random: actives were taken first. Their share in the collection is about 3.1%.

O=C1CS/C(=N\N=C\c2ccccc2Cl)N1CC1CC1	none
CCOC(=O)c1nn(-c2ccc(F)cc2)c(=O)cc1OCC(=O)Nc1ccc(F)c(F)c1	none
COc1ccc(CNC(=O)C(C)n2ccc3cc(S(=O)(=O)N4CCCCCC4)ccc32)cc1 (stereo not given)	none (no result: Beta cell apopt)
COc1ccc(-c2csc3ncn(CC(=O)N4CCOCC4)c(=O)c23)cc1	none (no result: CSC inhib)
O=C(Nc1cccc(-c2csc(Nc3ccccc3)n2)c1)c1cc([N+](=O)[O-])cc(C(F)(F)F)c1	none
Oc1cccc(C(O)CNCc2ccc(OCc3ccc(Cl)cc3Cl)cc2)c1 (stereo not given)	CSC inhib 78.1
CC(OC(=O)C1CC1)C(=O)Nc1cccc(S(=O)(=O)N2CCOCC2)c1 (stereo not given)	none (no result: PP1 counter, PP5 primary, SKKanGAS inh)
CN(C)CCCNC(=O)/C=C/c1ccc2c(c1)OCO2	none
Cc1ccc(Nc2nc(N)nc(CSc3nnnn3-c3ccccc3)n2)cc1	PP1 counter 15.8
O=C1c2cccc(OCC(=O)N3CCCc4ccccc43)c2CCN1Cc1ccccc1	CSC inhib 88
COc1ccc(C2CC(c3ccc4ccccc4c3OC(C)=O)=NN2C(C)=O)cc1 (stereo not given)	Beta cell apopt 96
CC(NCc1ccc(OCc2ccc(Cl)cc2)cc1)C(O)c1ccccc1 (stereo not given)	CSC inhib 102
Cc1nn(-c2ccccc2)c(N2CCCCC2)c1/C=N/O	CSC inhib 163.7
COc1ccc(C(=O)NC(=S)NNC(=O)Cc2cccs2)cc1	none
Cc1ccc([N+](=O)[O-])cc1S(=O)(=O)Nc1cccc(S(=O)(=O)Nc2ccccc2C(=O)O)c1	none (no result: PP1 counter, PP5 primary, SKKanGAS inh)
C[n+]1c2n(c3ccccc31)N=C(c1ccc(Cl)cc1)CS2	Beta cell apopt 76
Cc1ccccc1NS(=O)(=O)c1ccc(C)c(C(=O)N2CCOCC2)c1	SKKanGAS inh 52 (no result: Beta cell apopt)
NCCCCCC(=O)N/N=C/c1coc2ccccc2c1=O	none
Fc1ccc(-[n+]2nc(Nc3ccccc3)sc2-c2cccc(Cl)c2Cl)cc1	PP1 counter 17
CC(=O)Cc1cc(O)c2ccccc2c1OC(=O)c1ccc(Br)cc1	Beta cell apopt 108
CC(C)C(NC(=O)c1ccc(F)cc1)C(=O)OCC(=O)N1CC(=O)Nc2ccccc21 (stereo not given)	none
CCN1CCCc2cc(CN(CCN3CCOCC3)C(=S)Nc3cc(F)cc(F)c3)ccc21	none
CC(Sc1nc2cc([N+](=O)[O-])ccc2n1-c1cccc(C(F)(F)F)c1)C(=O)NC(N)=O (stereo not given)	SKKanGAS inh 51
Cc1ccc(-c2cc(C(=O)N3CCN(c4ccc(O)cc4)CC3)c3ccccc3n2)cc1	CSC inhib 78.7 (no result: PP1 counter, PP5 primary, SKKanGAS inh)
COc1ccc(OC)c(C2C(C(=O)c3ccccc3)=C(C)Nc3nc4ccccc4n32)c1 (stereo not given)	SKKanGAS inh 76.1 (no result: Beta cell apopt)
CCN1CCN(c2ccc(S(=O)(=O)N3CCCCC3)cc2NC(=O)c2ccc([N+](=O)[O-])s2)CC1	Beta cell apopt 113
CCN1CCN(c2c(Cl)cccc2NC(=O)c2ccc([N+](=O)[O-])o2)CC1	Beta cell apopt 103.3
COc1cccc(C(=O)NCC2(c3ccccc3)CCCC2)c1	none
COc1ccc(CCC(=O)Nc2nc(C)c(C(=O)N(C)C)s2)cc1	none
O=C(Nc1cccc(Cl)c1)Nc1nnc(-c2ccncc2)s1	Beta cell apopt 100
CN1/C(=C\C(=O)COC(=O)c2ccc(O)c(O)c2)C(C)(C)c2ccccc21	Beta cell apopt 95.1
CC1(C)Cc2cccc(OCC(=O)OCC(=O)NCc3ccccc3)c2O1	none
Oc1ccc2ccccc2c1N=Nc1ccccn1	CSC inhib 105.2, Beta cell apopt 94.6
Cc1cc(C)n2nc(SCc3nnc(-c4ccccc4Br)o3)nc2n1	none
CCOc1ccc(Br)cc1C1=CC(=O)C[C@H](c2ccc(OC)cc2)C1	CSC inhib 82 (no result: SKKanGAS inh)
COc1ccc(C2=Nn3c([n+](C)c4ccccc43)SC2)cc1	Beta cell apopt 112
